# Experimental data from PubChem BioAssay (Tox21).
# A number with no mark means an inactive call. Results filed as inconclusive are left out. The source made the active and inactive calls. Unless noted, calls follow the shape of the dose curve; as a rule, active = well fitted curve in the direction sought with a large enough effect in the repeat runs; inconclusive = weak or mixed curves; inactive = no such curve, though single readings can be large; an effect the other way counts as inactive or inconclusive.
# Experiments:
# [1] = target: Voltage-gated inwardly rectifying potassium channel KCNH2 (Homo sapiens) (UniProt Q12809); assay: Human Ether-a-go-go-Related Gene (hERG) channel small molecule antagonists: fluorescence cell-based qHTS assay (AID 1671200); details: hERG-U2OS cells, FluxOR thallium flux fluorescence; series mostly up to 76.8 µM; also: nearly all actives have a fitted effect of over 50% in size;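 as to activity change, negative = inhibition: hERG-expressing U2OS cells given a thallium stimulus after FluxOR II dye loading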
# Chain of Voltage-gated inwardly rectifying potassium channel KCNH2 (Homo sapiens) (Q12809 whole entry, looked up): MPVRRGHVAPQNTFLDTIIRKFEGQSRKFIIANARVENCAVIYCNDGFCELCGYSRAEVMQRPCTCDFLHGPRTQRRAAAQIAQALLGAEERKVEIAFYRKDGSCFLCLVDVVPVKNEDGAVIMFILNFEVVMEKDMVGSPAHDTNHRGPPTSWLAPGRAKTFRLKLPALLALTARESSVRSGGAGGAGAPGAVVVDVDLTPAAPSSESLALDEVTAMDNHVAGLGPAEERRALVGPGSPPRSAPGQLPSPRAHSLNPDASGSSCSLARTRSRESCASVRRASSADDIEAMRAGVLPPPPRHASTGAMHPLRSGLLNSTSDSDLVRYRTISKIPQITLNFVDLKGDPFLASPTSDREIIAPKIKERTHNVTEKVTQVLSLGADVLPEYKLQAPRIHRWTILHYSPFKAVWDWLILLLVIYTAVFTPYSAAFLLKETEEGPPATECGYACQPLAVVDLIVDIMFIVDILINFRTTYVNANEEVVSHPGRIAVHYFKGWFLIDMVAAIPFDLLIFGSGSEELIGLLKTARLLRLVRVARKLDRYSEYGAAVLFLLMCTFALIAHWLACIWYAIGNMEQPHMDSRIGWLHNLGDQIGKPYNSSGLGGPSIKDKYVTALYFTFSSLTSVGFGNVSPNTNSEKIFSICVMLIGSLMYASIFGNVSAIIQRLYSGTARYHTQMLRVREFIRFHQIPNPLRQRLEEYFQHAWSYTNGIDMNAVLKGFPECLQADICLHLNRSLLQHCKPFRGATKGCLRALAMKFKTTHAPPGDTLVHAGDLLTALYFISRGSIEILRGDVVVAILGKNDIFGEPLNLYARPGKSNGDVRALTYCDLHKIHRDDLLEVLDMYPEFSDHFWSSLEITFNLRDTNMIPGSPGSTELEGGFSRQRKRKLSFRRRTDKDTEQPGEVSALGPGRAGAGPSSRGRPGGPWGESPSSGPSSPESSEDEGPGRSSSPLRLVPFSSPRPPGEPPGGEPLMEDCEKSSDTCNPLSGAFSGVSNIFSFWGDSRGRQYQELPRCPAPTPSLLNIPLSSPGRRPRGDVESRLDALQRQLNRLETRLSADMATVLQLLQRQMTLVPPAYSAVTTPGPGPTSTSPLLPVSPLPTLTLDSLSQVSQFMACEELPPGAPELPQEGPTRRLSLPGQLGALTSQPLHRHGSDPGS
# How it was run: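 U2OS cells expressing the channel were plated at 1000 cells/well, incubated overnight at 37 C, then loaded with FluxOR II thallium-sensitive dye for 1 h at room temperature in the dark, with a further 10 min at room temperature before stimulation.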
# [2] = target: Acetylcholinesterase (Homo sapiens) (UniProt P22303); assay: Acetylcholinesterase (AChE) small molecule antagonists: enzyme-based qHTS assay with human liver microsomes (AID 1347399; calls by dose curve; also: nearly all actives have a fitted effect of over 60% in size); details: Potency: qHTS inhibition; series mostly up to 115 µM
# Chain of Acetylcholinesterase (Homo sapiens) (P22303 whole entry, looked up): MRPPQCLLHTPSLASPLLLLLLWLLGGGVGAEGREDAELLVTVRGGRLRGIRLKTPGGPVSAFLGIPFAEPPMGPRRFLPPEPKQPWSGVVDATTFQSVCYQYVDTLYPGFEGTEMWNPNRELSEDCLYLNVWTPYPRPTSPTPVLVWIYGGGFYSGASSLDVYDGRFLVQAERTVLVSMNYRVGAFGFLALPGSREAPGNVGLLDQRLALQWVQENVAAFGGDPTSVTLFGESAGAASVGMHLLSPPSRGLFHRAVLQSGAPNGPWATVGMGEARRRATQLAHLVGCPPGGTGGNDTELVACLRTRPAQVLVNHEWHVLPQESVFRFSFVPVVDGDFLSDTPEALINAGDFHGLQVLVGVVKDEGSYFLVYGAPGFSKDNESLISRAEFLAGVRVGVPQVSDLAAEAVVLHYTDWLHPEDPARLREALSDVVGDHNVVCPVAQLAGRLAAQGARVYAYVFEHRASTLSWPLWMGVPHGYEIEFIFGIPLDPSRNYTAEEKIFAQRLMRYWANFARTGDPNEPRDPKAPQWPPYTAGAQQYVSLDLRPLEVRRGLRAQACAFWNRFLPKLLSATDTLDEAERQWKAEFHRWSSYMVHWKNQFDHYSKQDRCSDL
# How it was run: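 Recombinant human AChE (50 mU/mL in the enzyme mix) and human liver microsomes (0.25 mg/mL final) were preincubated with compound and NADPH (0.25 mg/mL final) for 30 min at 37 C. Acetylthiocholine/DTNB was then added; thiocholine was read colorimetrically after 10 min at room temperature.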
# [3] = target: Cytochrome P450 2D6 (Homo sapiens) (UniProt P10635); assay: Cytochrome P450 Family 2 Subfamily D Member 6 (CYP2D6) small molecule antagonists: luciferase reporter qHTS assay (AID 1671196); details: P450-Glo CYP2D6 enzyme assay, luciferin luminescence, 1 h; series mostly up to 115 µM; also: nearly all actives have a fitted effect of over 50% in size
# Chain of Cytochrome P450 2D6 (Homo sapiens) (P10635 whole entry, looked up): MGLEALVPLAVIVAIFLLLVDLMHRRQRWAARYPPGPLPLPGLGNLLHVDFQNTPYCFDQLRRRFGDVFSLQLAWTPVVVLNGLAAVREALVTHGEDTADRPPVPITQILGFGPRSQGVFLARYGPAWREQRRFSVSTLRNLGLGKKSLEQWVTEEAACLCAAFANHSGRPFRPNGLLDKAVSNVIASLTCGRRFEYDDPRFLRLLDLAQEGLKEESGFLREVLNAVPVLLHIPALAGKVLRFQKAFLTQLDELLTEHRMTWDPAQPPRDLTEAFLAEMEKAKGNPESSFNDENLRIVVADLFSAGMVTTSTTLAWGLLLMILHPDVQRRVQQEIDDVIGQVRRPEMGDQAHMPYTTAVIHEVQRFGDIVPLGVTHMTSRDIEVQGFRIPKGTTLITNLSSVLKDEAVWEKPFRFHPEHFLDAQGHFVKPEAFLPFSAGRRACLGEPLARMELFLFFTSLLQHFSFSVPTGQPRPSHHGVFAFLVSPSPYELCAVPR
# How it was run: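 Test chemicals meet CYP2D6 plus proluciferin substrate (10 min, RT); NADPH regenerating solution then drives turnover for 1 h. Detection reagent halts the reaction; luminescence measured after 20 min.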
# [4] = target: Cytochrome P450 2C19 (Homo sapiens) (UniProt P33261); assay: Cytochrome P450 Family 2 Subfamily C Member 19 (CYP2C19) small molecule antagonists: luciferase reporter qHTS assay (AID 1671197); details: P450-Glo CYP2C19 enzyme, luciferin luminescence, 1 h; series mostly up to 115 µM; also: nearly all actives have a fitted effect of over 65% in size
# Chain of Cytochrome P450 2C19 (Homo sapiens) (P33261 whole entry, looked up): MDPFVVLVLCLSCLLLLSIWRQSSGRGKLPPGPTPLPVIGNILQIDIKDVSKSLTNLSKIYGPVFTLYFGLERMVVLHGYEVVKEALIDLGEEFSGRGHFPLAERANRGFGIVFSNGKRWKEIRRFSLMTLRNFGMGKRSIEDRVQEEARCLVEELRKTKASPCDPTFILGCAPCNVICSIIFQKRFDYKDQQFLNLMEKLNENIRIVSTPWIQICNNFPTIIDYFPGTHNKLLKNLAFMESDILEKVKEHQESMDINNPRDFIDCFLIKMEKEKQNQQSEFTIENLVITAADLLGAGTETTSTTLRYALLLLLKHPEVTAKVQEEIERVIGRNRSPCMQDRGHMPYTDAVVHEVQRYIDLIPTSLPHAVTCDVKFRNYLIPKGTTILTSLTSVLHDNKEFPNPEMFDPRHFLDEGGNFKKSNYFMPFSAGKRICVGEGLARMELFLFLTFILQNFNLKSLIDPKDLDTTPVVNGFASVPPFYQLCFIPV
# How it was run: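 Light output is proportional to CYP2C19 activity: proluciferin substrate is converted to luciferin, then detected by a luciferin detection reagent that also stops the 1 h, 37C NADPH-driven reaction. Ketoconazole serves as positive control.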
# [5] = target: Cytochrome P450 2C9 (Homo sapiens) (UniProt P11712); assay: Cytochrome P450 Family 2 Subfamily C Member 9 (CYP2C9) small molecule antagonists: luciferase reporter qHTS assay (AID 1671198); details: P450-Glo CYP2C9 enzyme assay, luciferin luminescence; series mostly up to 115 µM; also: nearly all actives have a fitted effect of over 50% in size
# Chain of Cytochrome P450 2C9 (Homo sapiens) (P11712 whole entry, looked up): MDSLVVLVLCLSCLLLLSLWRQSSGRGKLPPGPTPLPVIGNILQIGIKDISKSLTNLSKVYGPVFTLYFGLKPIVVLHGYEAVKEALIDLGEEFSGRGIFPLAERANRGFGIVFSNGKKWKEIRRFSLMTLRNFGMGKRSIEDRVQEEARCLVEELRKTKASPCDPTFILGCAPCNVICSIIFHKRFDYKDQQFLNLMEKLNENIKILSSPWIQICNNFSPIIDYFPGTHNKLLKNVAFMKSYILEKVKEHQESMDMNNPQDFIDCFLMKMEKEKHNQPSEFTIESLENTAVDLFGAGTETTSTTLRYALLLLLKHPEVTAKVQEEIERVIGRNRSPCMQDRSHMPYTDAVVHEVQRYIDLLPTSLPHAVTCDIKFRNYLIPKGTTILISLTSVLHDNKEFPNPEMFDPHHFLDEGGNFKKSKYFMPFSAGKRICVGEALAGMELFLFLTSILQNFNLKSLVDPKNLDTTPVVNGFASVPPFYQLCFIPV
# How it was run: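 CYP2C9 activity was measured with a P450-Glo proluciferin substrate. Enzyme–substrate mix was held with compound for 10 min at room temperature, then NADPH regeneration solution was added for 1 h at 37C. Luciferin product was read as luminescence.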
# [6] = target: Cytochrome P450 3A4 (Homo sapiens) (UniProt P08684); assay: Cytochrome P450 Family 3 Subfamily A Member 4 (CYP3A4) small molecule antagonists: luciferase reporter qHTS assay (AID 1671201); details: P450-Glo CYP3A4 enzyme, luciferin luminescence, 1 h; series mostly up to 115 µM; also: nearly all actives have a fitted effect of over 50% in size
# Chain of Cytochrome P450 3A4 (Homo sapiens) (P08684 whole entry, looked up): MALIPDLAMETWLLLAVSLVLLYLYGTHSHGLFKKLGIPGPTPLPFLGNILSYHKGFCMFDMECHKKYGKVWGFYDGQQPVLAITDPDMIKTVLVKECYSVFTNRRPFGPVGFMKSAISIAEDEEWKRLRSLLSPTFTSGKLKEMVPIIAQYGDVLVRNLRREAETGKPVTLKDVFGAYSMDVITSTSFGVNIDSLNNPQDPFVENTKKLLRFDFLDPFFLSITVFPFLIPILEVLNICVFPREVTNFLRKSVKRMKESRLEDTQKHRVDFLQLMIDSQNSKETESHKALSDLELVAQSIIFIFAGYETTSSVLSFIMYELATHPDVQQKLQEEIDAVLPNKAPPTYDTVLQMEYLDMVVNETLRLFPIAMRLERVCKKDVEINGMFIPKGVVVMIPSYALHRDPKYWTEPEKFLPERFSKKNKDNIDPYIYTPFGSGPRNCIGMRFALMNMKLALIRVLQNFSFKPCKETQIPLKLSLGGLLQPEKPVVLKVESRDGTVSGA
# How it was run: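 P450-Glo CYP3A4 system with proluciferin substrate; compounds preincubated 10 min RT with enzyme-substrate mix, then NADPH regeneration added for 1 h RT. Detection reagent 20 min, luminescence read as relative luminescence units.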
# [7] = target: Cytochrome P450 1A2 (Homo sapiens) (UniProt P05177); assay: Cytochrome P450 Family 1 Subfamily A Member 2 (CYP1A2) small molecule antagonists: luciferase reporter qHTS assay (AID 1671199); details: P450-Glo CYP1A2 enzyme, luciferin luminescence, 1 h; series mostly up to 115 µM; also: nearly all actives have a fitted effect of over 50% in size
# Chain of Cytochrome P450 1A2 (Homo sapiens) (P05177 whole entry, looked up): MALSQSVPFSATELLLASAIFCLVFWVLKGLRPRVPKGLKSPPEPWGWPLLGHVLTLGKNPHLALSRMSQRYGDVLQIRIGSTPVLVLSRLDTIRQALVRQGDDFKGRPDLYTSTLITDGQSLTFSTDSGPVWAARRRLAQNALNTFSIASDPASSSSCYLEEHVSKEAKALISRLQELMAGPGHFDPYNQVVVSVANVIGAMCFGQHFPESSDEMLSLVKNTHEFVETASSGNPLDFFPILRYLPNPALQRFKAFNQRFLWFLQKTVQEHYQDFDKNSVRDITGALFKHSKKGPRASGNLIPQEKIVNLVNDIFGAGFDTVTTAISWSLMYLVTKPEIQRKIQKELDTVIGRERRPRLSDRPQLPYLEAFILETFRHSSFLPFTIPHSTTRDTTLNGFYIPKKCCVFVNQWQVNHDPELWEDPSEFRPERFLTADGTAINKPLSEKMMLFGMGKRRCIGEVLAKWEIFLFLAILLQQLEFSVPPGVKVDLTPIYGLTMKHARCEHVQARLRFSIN
# How it was run: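 Steps: enzyme-substrate mix dispensed; test compounds and furafylline control pinned in; 10 min room temperature; NADPH regeneration solution added, 1 h; reaction stopped with luciferin detection reagent; luminescence read after 20 min.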
# % is scaled to controls: 0 for no effect and ±100 for the full control effect; potency is read from the fitted curve at half-maximal effect.
compound,measurement,setting,value
CC(=O)[O-].[Tl+],Potency,[1],inactive
ClC1=C(Cl)[C@]2(Cl)[C@@H]3[C@@H]4C[C@@H]([C@H]5O[C@@H]45)[C@@H]3[C@@]1(Cl)C2(Cl)Cl,Potency,[2],inactive
same,Potency,[3],25.2 µM (active)
same,Potency,[4],3.17 µM (active)
O=[N+]([O-])c1cc([N+](=O)[O-])c2ccccc2c1,Potency,[2],inactive
same,Potency,[5],inactive
same,Potency,[1],inactive
same,Potency,[6],inactive
CC(=O)[O-].CC(=O)[O-].[Hg+2],Potency,[1],6.92 µM (active)
Cc1ccc(OP(=O)(Oc2ccccc2)Oc2ccccc2)cc1,Potency,[3],inactive
same,Potency,[4],3.22 µM (active)
same,Potency,[5],6.42 µM (active)
same,Potency,[7],11.4 µM (active)
same,Potency,[1],24.9 µM (active)
same,Potency,[6],inactive
CCOP(=S)(OCC)SCS(=O)(=O)C(C)(C)C,Potency,[2],8.94 µM (active)
same,Potency,[4],1.78 µM (active)
same,Potency,[5],5.64 µM (active)
same,Potency,[7],44.8 µM (active)
same,Potency,[1],inactive
same,Potency,[6],2.83 µM (active)
CC(C)CC(C)Nc1ccc(Nc2ccccc2)cc1 (stereo unspecified),Potency,[2],inactive
same,Potency,[3],2.78 µM (active)
same,Potency,[4],0.698 µM (active)
same,Potency,[5],3.5 µM (active)
same,Potency,[7],22.1 µM (active)
same,Potency,[1],24.1 µM (active)
same,Potency,[6],31.2 µM (active)
CN(C)[C@@H]1C(=O)C(C(N)=O)=C(O)[C@@]2(O)C(=O)C3=C(O)c4c(O)ccc(Cl)c4[C@@](C)(O)[C@H]3C[C@@H]12,Potency,[1],inactive
CN(C)C(=S)S,Potency,[1],inactive
CN(C)C(=S)[S-].CN(C)C(=S)[S-].[Cu+2],"activity change, negative = inhibition",[1],-11.4% [at 15.8 µM]
CC(C)CBr,Potency,[2],inactive
same,Potency,[5],inactive
same,Potency,[7],inactive
same,Potency,[1],inactive
same,Potency,[6],inactive
CN(C)CCc1c[nH]c2cccc(O)c12,Potency,[2],inactive
same,Potency,[3],7.03 µM (active)
same,Potency,[4],19.8 µM (active)
same,Potency,[5],7.89 µM (active)
same,Potency,[1],inactive
CCCCCCCCCCCCCCCC[n+]1ccccc1,Potency,[2],inactive
same,Potency,[4],inactive
same,Potency,[7],inactive
CS(=O)(=O)c1ccc(C(=O)C2C(=O)CCCC2=O)c([N+](=O)[O-])c1,Potency,[2],inactive
same,Potency,[4],72.3 µM (active)
same,Potency,[5],31.4 µM (active)
same,Potency,[7],50.3 µM (active)
same,Potency,[1],inactive
same,Potency,[6],inactive
CCCSP(=O)(OCC)SCCC,Potency,[1],inactive
CC(C)Oc1cccc(NC(=O)c2ccccc2C(F)(F)F)c1,Potency,[2],inactive
same,Potency,[4],3.99 µM (active)
same,Potency,[5],13 µM (active)
same,Potency,[7],10.6 µM (active)
same,Potency,[1],50.4 µM (active)
[Cd+2].[Cl-].[Cl-],Potency,[1],inactive
CC(=O)[O-].CC(=O)[O-].O.O.[Cd+2],Potency,[1],inactive
O=C(CCCN1CCC2(CC1)C(=O)NCN2c1ccccc1)c1ccc(F)cc1,Potency,[2],inactive
same,Potency,[3],0.977 µM (active)
same,Potency,[4],inactive
same,Potency,[5],inactive
same,Potency,[7],inactive
same,Potency,[1],1.2 µM (active)
same,Potency,[6],inactive
CCCCCCCCCCCCCCCCCCn1cc[n+](C)c1,Potency,[2],inactive
same,Potency,[4],79.2 µM (active)
same,Potency,[5],50 µM (active)
same,Potency,[7],56.1 µM (active)
same,Potency,[1],6.88 µM (active)
same,Potency,[6],31.5 µM (active)
O=[N+]([O-])O.O=[N+]([O-])O.[Cd],Potency,[1],inactive
CC(C)CCCCCCCOP(=O)(Oc1ccccc1)Oc1ccccc1,Potency,[2],inactive
same,Potency,[4],6.36 µM (active)
same,Potency,[5],6.36 µM (active)
same,Potency,[7],28.4 µM (active)
